The panel holds about 79,000 compounds, 15% with a hit somewhere; the sample as a whole holds those more often. Values without a mark were called inactive. Rule as the data show it: active = growth inhibition above about 70%; inactive = the rest.

The first assay in a line: NCI Yeast Anticancer Drug Screen. Data for the bub3 strain (AID 167). Particulars: S. cerevisiae bub3 mutant strain, at 50.0 µM, stronger effect = higher value. Put shortly:
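Part of a panel of yeast mutants defective in DNA damage repair or cell cycle regulation. Each strain is grown with compound, and inhibition is calculated relative to solvent-treated cultures.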
`COc1cc(-c2c3c(cc4c2OCO4)CC(O)C(C(=O)O)C3)cc(OC)c1OC` (configuration not stated): the growth inhibition is 1.75%.

For `O=C1CCC([N+](=O)[O-])C(c2ccccc2Cl)N1` (configuration not stated), the growth inhibition was 29.7%. On to `COC(=O)CCSc1ccccc1`, for which the growth inhibition is -15.1%.

`Cc1cc(C)cc(C(=O)NCc2ccc[n+]([O-])c2)c1`: the growth inhibition was 0.4%. For the compound `Nc1ncccc1C(=O)O`, the growth inhibition was -0.35%. Same read-out and setting: the figure for `O=C1c2ccccc2Cc2ccccc21` is 16.4%. The same measure, in the same setting: the figure for `O=C(O)CCn1ccc2ccccc21` is 3.1%.

As for `CCCCCCCCC1C(CCCCCCCC(=O)N(CC)CCCOCC)C2(Cl)C(Cl)=C(Cl)C1(Cl)C2(Cl)Cl` (configuration not stated), the growth inhibition was -6.35%. As to `Cc1cnc2[nH]c(-c3ccccc3)cc(=O)c2c1`, the growth inhibition was -8.25%. Regarding `COc1ccc(CSC(=S)Nc2ccc(N=Nc3ccccc3)cc2)cc1`, the growth inhibition is -7.3%.

In the case of `O=P(OCCCl)(OCCCl)C(c1ccccc1)(c1ccccc1)c1ccccc1`, the growth inhibition was 38.5%.

In the case of `CC(=O)c1ccncc1`, the growth inhibition was -1.6%. Take `CCOc1ccccc1NC(=O)C(=O)Cc1nc2ccccc2s1`: the growth inhibition is -0.75%. On the same count and under the same terms, the figure for `CC1CCCC(C)(C)/C1=N/O` (configuration not stated) is 20.8%; for `O=[N+]([O-])c1ccc(S(=O)(=O)c2ccc(NCN3CCCCC3)cc2)cc1` it is 13.7%. Consider `CN(N)C(=O)Nc1ccc([N+](=O)[O-])cc1`, for which the growth inhibition is 12%. With `CN(C)CCC1(C2=CCCC2)CC/C(=C\c2ccc3c(c2)OCO3)C1=O` (configuration not stated), the growth inhibition is -2.55%. `CC(=O)NNC(=S)/N=C\c1c(O)c2ccccc2oc1=O`: the growth inhibition is -38.5%. As for `NC(Cc1ccccc1)C(=O)Nc1cccnc1` (configuration not stated), the growth inhibition is 15.8%.

Take `CCN(CC)CCCC(C)Nc1cc(C)c2nc(C)cc(C)c2c1C` (configuration not stated): the growth inhibition is 3.4%. On the same count and under the same terms, the figure for `CCCCCCCCCCCCCC/C=N/Nc1ccc([N+](=O)[O-])cc1[N+](=O)[O-]` is -2%; for `C/C(=C/C(C)C)C(C)(C#N)C(N)=O` (configuration not stated) it is 8.75%.

A short description of another assay: NCI Yeast Anticancer Drug Screen. Data for the mlh1 rad18 strain (AID 175). Particulars: S. cerevisiae mlh1 rad18 strain growth inhibition; at 50.0 µM; stronger effect = higher value. An outline of the steps:
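Cells of a genetically altered yeast strain, deficient in DNA damage repair, were treated with compound. Their growth was then compared with that of vehicle-treated cultures to give inhibition.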
In the case of `O=C(O)C(C1=CCCCC1)C1(O)CCCCC1` (configuration not stated), the growth inhibition is 12.7%. On the same count and under the same terms, the figure for `CC(=O)Nc1ccc(I)cc1` is 21.9%; for `NC(=O)c1cccc[n+]1[O-]` it is 1.3%; for `COc1ccc(N=Cc2ccc(N(CCC#N)S(=O)(=O)c3ccccc3)cc2)cc1` it is -3.15%. For `Cc1c(-c2ccccc2)c(=O)oc2ccc(Cl)cc12`, the growth inhibition is -15.2%.

`CC1=CC(=O)N2[C@H](OC[C@@H]2C(C)C)O1`: the growth inhibition was 9.5%. Consider `CN(C)c1nc2nc[nH]c2c(=S)n1C`, for which the growth inhibition was 0.15%. On to `CC(C)(C)OC(=O)NC1CCCCC1NC(=O)C(=O)NC1CCCCC1NC(=O)OC(C)(C)C` (configuration not stated), for which the growth inhibition was -30.3%. On the same count and under the same terms, the figure for `O=C(Cc1cc2c(cc1[N+](=O)[O-])OCO2)c1c[nH]c2ccc(Br)cc12` is 7.55%; for `COCC(=O)C(C(C)=O)C(c1ccncc1)C(C(C)=O)C(=O)COC` (configuration not stated) it is -20.4%; for `O=C(NC/C(Cl)=C/Cl)Nc1cccc2c1CCCC2` it is 3.6%. Take `Cn1c(=O)c2c(nc(C3CC3)n2C)n(C)c1=O`: the growth inhibition is 12.1%. The same measure, in the same setting: the figure for `COCc1ccccc1P(c1ccccc1COC)c1ccccc1COC` is 36%. Still for that read-out and setting: the figure for `Oc1ccc(Cl)cc1C=Nc1cnc2ccccc2c1` is 17.4%. With `CCOC(OCC)n1ncnc1NC(=S)NCc1ccccc1`, the growth inhibition was -11.2%.

For `CC(=O)Nc1cc2cc(NC=C(C#N)C#N)ccc2oc1=O`, the growth inhibition was -2.5%. Still for that read-out and setting: the figure for `CCOC(=O)/C(C#N)=C/N=c1ccccn1C` is -4.5%. In the case of `CC(C)=NNC(=O)Nc1cccc(C)c1C`, the growth inhibition is -6.7%. For the compound `COc1cc(-c2c3c(cc4c2OCO4)CC(O)C(C(=O)O)C3)cc(OC)c1OC` (configuration not stated), the growth inhibition was 5.6%. In the case of `O=C1CCC([N+](=O)[O-])C(c2ccccc2Cl)N1` (configuration not stated), the growth inhibition was 20.5%. Turning to `COC(=O)CCSc1ccccc1`, the growth inhibition was -7.6%. The same measure, in the same setting: the figure for `Cc1cc(C)cc(C(=O)NCc2ccc[n+]([O-])c2)c1` is 17.6%. Regarding `Nc1ncccc1C(=O)O`, the growth inhibition was -3.05%.

Regarding `O=C1c2ccccc2Cc2ccccc21`, the growth inhibition is 7.55%. Same read-out and setting: the figure for `O=C(O)CCn1ccc2ccccc21` is 1.6%; for `CCCCCCCCC1C(CCCCCCCC(=O)N(CC)CCCOCC)C2(Cl)C(Cl)=C(Cl)C1(Cl)C2(Cl)Cl` (configuration not stated) it is 16.4%. On the same count and under the same terms, the figure for `Cc1cnc2[nH]c(-c3ccccc3)cc(=O)c2c1` is -48.5%; for `COc1ccc(CSC(=S)Nc2ccc(N=Nc3ccccc3)cc2)cc1` it is 1.55%; for `O=P(OCCCl)(OCCCl)C(c1ccccc1)(c1ccccc1)c1ccccc1` it is 65.2%. As for `CC(=O)c1ccncc1`, the growth inhibition was 20.6%. On to `CCOc1ccccc1NC(=O)C(=O)Cc1nc2ccccc2s1`, for which the growth inhibition is 2.9%.

With `CC1CCCC(C)(C)/C1=N/O` (configuration not stated), the growth inhibition is 6.7%.

For `O=[N+]([O-])c1ccc(S(=O)(=O)c2ccc(NCN3CCCCC3)cc2)cc1`, the growth inhibition was 17.6%. For the compound `CN(N)C(=O)Nc1ccc([N+](=O)[O-])cc1`, the growth inhibition is -1.75%.

Turning to `CN(C)CCC1(C2=CCCC2)CC/C(=C\c2ccc3c(c2)OCO3)C1=O` (configuration not stated), the growth inhibition was 17.5%. The same measure, in the same setting: the figure for `CC(=O)NNC(=S)/N=C\c1c(O)c2ccccc2oc1=O` is -37.9%; for `NC(Cc1ccccc1)C(=O)Nc1cccnc1` (configuration not stated) it is -5.75%.

`CCN(CC)CCCC(C)Nc1cc(C)c2nc(C)cc(C)c2c1C` (configuration not stated): the growth inhibition was -18.6%.

On to `CCCCCCCCCCCCCC/C=N/Nc1ccc([N+](=O)[O-])cc1[N+](=O)[O-]`, for which the growth inhibition is 22.8%. Same read-out and setting: the figure for `C/C(=C/C(C)C)C(C)(C#N)C(N)=O` (configuration not stated) is 4.35%.

The values are drawn from PubChem BioAssay (NCI).
